# System: VDR:RXRa (NR concentration 270 nM, RXRa partner concentration 90 nM)
# Assay: PBM binding z-score (relative to random genomic background probes); higher = stronger binding; sequences stand for … in GC…GCGATTGACAGCGTAGAATGAAGG
# Protocol: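 Protein-binding microarray (Agilent 4x180K custom design, double-stranded 60-nt probes: 5' GC cap, 34-nt variable region, 24-nt constant primer region; full probe sequence given). Purified or IVT nuclear receptor:RXRα heterodimers (3:1 NR:RXRα, mostly 270:90 nM) or homodimers were incubated for 1 h in PBS with 2% milk and no ligand, then detected with Alexa488 antibodies. Fluorescence from o1-orientation probes (~5 replicates averaged) was converted to z-scores against 500 random hg19 background probes. Variable regions are seed direct-repeat (DR0–DR5) sites, all their single-nucleotide variants and half-site ablations.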
row,Sequence,PBM binding z-score
1,TCTGATAGGTCAGTTGGTCAGCTAACGAGCTGCC,0.777
2,TCAAATAGGTAATACAGGTGAAAGTCGGCATCTA,1.28
3,TCGAGTACGTTAGGGGCATTCAGAATGGCGTCGA,2.6
4,CTACCAAGGTGGACAAGGTCGTTGATTACTATTC,3
5,TCTATTAGTTCATTAGGGCAACCGAAACAGCGGA,2.2
6,ACTACTAGTTGACTTAGGGCAACCGATACGACGC,0.191
7,AGTCACAGTTCATCTAGGTAACGTAAGATATGCT,3.05
8,TCTGGTAGATCAACAGGAGGTTAAGAAAGATCGA,0.61
9,CCTACTGGGCCAAAAACGTCATTGATGCCGATAA,-0.0711
10,AGAATGAGGTTATTATGATCAGGGAATTGCGGTC,1.65
11,TCGAGTAGGTTAGGGGCATGCAGAATGGCGTCGA,0.195
12,CCAGACAGGTGAGAAGGTAACTAAGCCTCGATTA,-0.0342
13,CAAACTAGGTCACCGGAAGGACAAAGTCCGCATG,3.49
14,TAGCCTAGGTCATTGGGCCAATATAGTACGCATC,2.33
15,CCTTACGTGTCACGAGGTTATAGCACGACGAGCG,1.89
16,TCATATAGGTAAACAGGTGGAAGTCCGTAAGTTA,0.7
17,GCAGACAGGTGAAACGAAGGTAACTCAGGGTGGC,-0.301
18,ATCTAAAGGTCGTGAGGTGAGTATACAGAAAGGC,3.73
19,GCTGCTAGGTCAACTGATGTTCAGCTAAAGCTCG,1.61
20,CCTGCTAGGTCAATGGTCAGATAAAGCAGCTCGC,0.927

row,Sequence,PBM binding z-score
1,GCTTGTAGATCAAGGTTAAAAAAGACTAAGCTAA,0.328
2,TCATACAGGTGAAGGTAACTCAGGTACGCAGTCG,1.36
3,CAAACTAGGTCACGAAACGTCAAAGTCGAATGAC,2.2
4,TCTAGTTGGTCAAAGGTCACACCCTCGAAATGCG,5.06
5,TAGCCTAGGTCATGGGCCCGTATACCACGCGAAC,2.07
6,CGTCCAAGGTCATAGGAGGTCAGTTAAGACAGAT,6.3
7,CCTGCTAGGTCATGGTCCGCTAATCTACAGTATG,1.27
8,CCTCCTAGGTCAATGGTCAGCTAAAGCAGCTCGC,1.29
9,ATATGTAGGTTACATCCGGGACATTCAGGCTATG,1.14
10,TAGCCTAGGTCATTGGGCCACTATAGTACGCATC,2.23
11,ATCGAAAGGGCGACGAGGTGAGTATACACCGTTT,1.32
12,ATCGAAAGGTCGACGAGATGAGTATACACCGTTT,2.46
13,ACTCGGAGCACAAAGGTCAGAGCTACGCCAGTGA,3.58
14,ACAGACAGGTGAGTGAAGGTAACTCCGCTGGACG,-0.433
15,ACAGCCAGGTGAGTGAAGGTAACTCAGCTGGACG,-0.635
16,CGAATGAGGGCATGAGTTGATAGCAAATGCCGAT,1.48
17,ATCTCTAGGTAACCAAGTTCAGTGAATGCCGAAC,4.23
18,TCGAGTAGGTTAGTGGCATTCAGAATGGCGTCGA,-0.261
19,CATACAGGGTCAGCTAGGCCAGTGTAGGGACGGC,3.86
20,TCGAGTAGGTTACCAATGGGGCATTCCGCTTTCT,0.11

# From the supplement of paper PMC6555819
